Measurements as given in publication PMC9911399, “Two distinct binding modes provide the RNA-binding protein RbFox with extraordinary sequence specificity”.
Changes are numbered by the printed parent chain; changes in the protein carry UniProt numbers. Whole data set: some 16,000 sequences, median “ka relative to ugcaugu” near 0.096, cut for the highest 2% near 0.35. The full list was thinned out, with the highest values kept by preference.

T1: RBFOX1 RRM RbFoxmut (Fox-RRM*) (Homo sapiens, UniProt Q9NWB1 109-208, R118D;E147R;N151S;E152T)
T1 sequence: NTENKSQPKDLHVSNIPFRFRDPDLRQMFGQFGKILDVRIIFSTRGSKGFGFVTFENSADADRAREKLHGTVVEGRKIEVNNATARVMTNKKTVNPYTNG

B1: UACACUA (DNA:RNA)
RNA: GGGAGACCGGAAUUCAGAUUGUCCUACACUAUUAAAUCCCGUCGUAGCCACCA
DNA 1: CAATCTGAATTCCGGTCTCCC
DNA 2: TGGTGGCTACGACGGGATT
B2: UCCUGAU (DNA:RNA)
RNA: B1 RNA with A26C, A28U, C29G, U30A, A31U
DNA 1: CAATCTGAATTCCGGTCTCCC
DNA 2: TGGTGGCTACGACGGGATT
B3: ACCUCGU (DNA:RNA)
RNA: B1 RNA with U25A, A26C, A28U, U30G, A31U
DNA 1: CAATCTGAATTCCGGTCTCCC
DNA 2: TGGTGGCTACGACGGGATT
B4: GAGUAGC (DNA:RNA)
RNA: B1 RNA with U25G, C27G, A28U, C29A, U30G, A31C
DNA 1: CAATCTGAATTCCGGTCTCCC
DNA 2: TGGTGGCTACGACGGGATT
B5: GAAUGAC (DNA:RNA)
RNA: B1 RNA with U25G, C27A, A28U, C29G, U30A, A31C
DNA 1: CAATCTGAATTCCGGTCTCCC
DNA 2: TGGTGGCTACGACGGGATT
B6: AGAUUGA (DNA:RNA)
RNA: B1 RNA with U25A, A26G, C27A, A28U, C29U, U30G
DNA 1: CAATCTGAATTCCGGTCTCCC
DNA 2: TGGTGGCTACGACGGGATT
B7: CGAUGAC (DNA:RNA)
RNA: GGGAGACCGGAAUUCAGAUUGUCCCGAUGACUUAAAUCCCGUCGUAGCCACCA
DNA 1: CAATCTGAATTCCGGTCTCCC
DNA 2: TGGTGGCTACGACGGGATT
B8: ACCAGAA (DNA:RNA)
RNA: B1 RNA with U25A, A26C, C29G, U30A
DNA 1: CAATCTGAATTCCGGTCTCCC
DNA 2: TGGTGGCTACGACGGGATT
B9: GAUUGAC (DNA:RNA)
RNA: B7 RNA with C25G, G26A, A27U
DNA 1: CAATCTGAATTCCGGTCTCCC
DNA 2: TGGTGGCTACGACGGGATT
B10: AGAAUGA (DNA:RNA)
RNA: B7 RNA with C25A, U28A, G29U, A30G, C31A
DNA 1: CAATCTGAATTCCGGTCTCCC
DNA 2: TGGTGGCTACGACGGGATT

Target: T1, RBFOX1 RRM RbFoxmut (Fox-RRM*)
Assay: EMSA; HiTS-Eq, 1 nM pool, 10 min; buffer printed only for the single-RNA assays: 10 mM Tris pH 7.5, 150 mM NaCl, 3.4 mM EDTA, 0.001% NP-40, 30 C
Details: tags: His6 N-terminal (pET28a); label: 5' 32P
Summary of the method: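 A pool of RNA with 7 randomized nucleotides, 5′-radiolabelled and with DNA-annealed flanks, was equilibrated at 1 nM for 10 min in 50 µL with purified RbFox RRM, wild type or mutant, across increasing protein concentrations. Free RNA was separated by 8% native PAGE, excised, reverse-transcribed, barcoded by PCR and sequenced. Relative association constants were obtained from read-count changes of each RNA species versus the control reaction and normalised to the cognate motif.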

Point of comparison: B8, binding signal 0.0963 KA relative to UGCAUGU. Against it:
- B1 — lower, 0.0954 KA relative to UGCAUGU
- B2 — higher, 0.0975 KA relative to UGCAUGU
- B3 — higher, 0.106 KA relative to UGCAUGU
- B4 — higher, 0.108 KA relative to UGCAUGU
- B5 — higher, 0.829 KA relative to UGCAUGU
- B6 — higher, 0.117 KA relative to UGCAUGU
- B7 — higher, 0.141 KA relative to UGCAUGU
- B9 — higher, 0.109 KA relative to UGCAUGU
- B10 — higher, 0.646 KA relative to UGCAUGU
